Screens: PubChem BioAssay, several laboratories
PolyA inh: inhibitors of polyadenylation in S. cerevisiae; AID 1875; hit rate 0.02% among 300,000; activity score, % at 12 µM; S. cerevisiae SKY197-pL101 polyadenylation reporter, beta-gal luminescence; efflux-impaired pdr1/pdr3 knockout yeast; score 100 = 6 SD above DMSO;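 active = lowest replicate activity score at least 50, where 100 means six control SD above control mean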;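 also: yeast exposed to compound for 9 h at 30 °C; higher score means more reporter readthrough which indicates perturbed polyadenylation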
NLRP3 yeast inh: inhibitors of NALP3 inflammasome in yeast; Yeast reconstituted NLRP3/ASC/caspase-1, beta-gal luminescence, 24 h; inhibition, % at 10 µM; hit rate 0.39% among 330,000;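 active = inhibition of 50% or more; inactive = inhibition below 50%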
dFosB act-1: enhances mouse delta FosB homodimer DNA binding; P13346; purified delta FosB, TAMRA-CDK5 oligo fluorescence polarization; percent of positive-control signal above neutral wells; activation, % at 25 µM; hit rate 0.99% among 340,000;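 active = mean activation above about 17%, with every replicate also reaching it, limit read from the data, passing the limit was not always enough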
Target sequence (P13346 whole entry, looked up): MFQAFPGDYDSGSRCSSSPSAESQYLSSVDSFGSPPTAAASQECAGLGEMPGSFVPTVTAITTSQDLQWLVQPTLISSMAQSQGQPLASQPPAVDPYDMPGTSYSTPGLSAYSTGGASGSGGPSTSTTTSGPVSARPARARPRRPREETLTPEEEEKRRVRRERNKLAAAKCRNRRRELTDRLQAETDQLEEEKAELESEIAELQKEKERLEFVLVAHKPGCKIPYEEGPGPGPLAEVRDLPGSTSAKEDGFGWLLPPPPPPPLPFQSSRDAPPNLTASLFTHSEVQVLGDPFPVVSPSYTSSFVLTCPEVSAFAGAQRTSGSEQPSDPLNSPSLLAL
NALP1 yeast inh: inhibitors of NALP1 inflammasome in yeast; S. cerevisiae NALP1/ASC/caspase-1 growth, X-gal OD620, 72 h; inhibition, % at 10 µM; hit rate 0.61% among 280,000; in the data active = inhibition mostly above about 24%, no sharp cut-off; inactive = mostly below about 32%
EBNA-1 inhibitor: blocks EBNA-1 binding to DNA | inhibition, % at 14.8 µM | EBNA-1 DNA binding, fluorescence polarization | hit rate 0.34% among 300,000; in the data active = inhibition above about 28%
ZTA counter: blocks Epstein-Barr virus ZTA, an EBNA-1 counter-screen; inhibition, % at 11 µM; P03206; ZTA-DNA binding, fluorescence polarization; AID 2234; hit rate 0.15% among 320,000; in the data active = inhibition above about 33%
Target sequence (P03206 whole entry, looked up): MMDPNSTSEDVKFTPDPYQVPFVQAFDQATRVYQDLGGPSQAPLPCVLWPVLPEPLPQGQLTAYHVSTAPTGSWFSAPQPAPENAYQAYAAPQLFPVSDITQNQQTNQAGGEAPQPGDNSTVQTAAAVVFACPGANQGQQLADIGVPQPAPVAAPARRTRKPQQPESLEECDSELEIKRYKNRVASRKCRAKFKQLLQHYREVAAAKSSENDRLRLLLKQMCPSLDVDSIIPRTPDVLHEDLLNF
dFosB act-2: activators of mouse delta FosB homodimer DNA binding. shares compounds with dFosB act-1. purified delta FosB, TAMRA-CDK5 oligo fluorescence polarization; normalised: neutral wells 0, positive control 100. activation, % at 24.9 µM. 2,400 tested, under 10 active. AID 588690;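 active = highest replicate activation at or above 34% and every replicate reaching that threshold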;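 also: higher polarization means more probe DNA bound by delta FosB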
Numbers stand for hits; - = inactive; . = no result shown. Shown are actives, neighbours in structure and some others; about 2.2% of the full set was active somewhere.

SMILES | PolyA inh | NLRP3 yeast inh | dFosB act-1 | NALP1 yeast inh | EBNA-1 inhibitor | ZTA counter | dFosB act-2
CC(C)CN(C(=O)COC(=O)/C=C/c1cccs1)c1c(N)n(Cc2ccccc2)c(=O)[nH]c1=O | - | - | 34 | . | - | - | -
CC1(CCc2ccccc2)NC(=O)NC1=O (configuration not stated) | . | . | - | . | . | . | .
Cc1ccc(C)c(-n2nnnc2SCC(=O)c2ccc3c(c2)NC(=O)CO3)c1 | - | - | 68 | - | - | - | -
Cc1ccc(NC(=O)Cn2nnc(-c3ccc4c(c3)OCO4)n2)cc1F | - | - | 23 | - | - | - | -
Cc1sc2ncnc(N3CCN(Cc4ccccc4)CC3)c2c1-c1ccccc1 | - | - | - | - | - | - | .
Cc1nn(-c2ccccc2)c(C)c1/C=C/C(=O)OCC(=O)Nc1ccc(S(N)(=O)=O)cc1 | . | - | - | . | . | - | .
CCOC(=O)C1CCN(C(=O)Cn2nc(C)n3c(cc4cc(F)ccc43)c2=O)CC1 | - | - | - | - | - | - | .
Cc1cc([N+](=O)[O-])ccc1NC(=O)Nc1ccc(F)cc1F | - | - | 24 | - | - | - | -
O=C(CSc1nc2[nH]ncc2c(=O)[nH]1)Nc1ccc(OC(F)(F)F)cc1 | - | - | 19 | . | - | - | -
C[C@@H](NC(=O)Cn1cnc2c(NCc3ccccc3)ncnc21)c1cccc2ccccc12 | . | . | 38 | . | . | . | -
CSCC[C@H](NC(=O)[C@@H]1CSC2c3ccccc3C(=O)N21)C(=O)N1CCC[C@H]1CO (some centres not stated) | - | - | - | - | - | - | .
COc1ccccc1NC(=O)c1cc2ccc(O)cc2o/c1=N\O | - | - | - | - | - | - | .
O=C(OCc1ccc2c(c1)OCO2)c1ccc(S(=O)(=O)N2CCCCC2)cc1 | - | - | 35 | . | - | - | -
O=C(CN1CCCC1)Nc1cccc(Cl)c1 | - | - | - | - | - | - | .
Cc1noc(C)c1COc1ccccc1C(=O)N(C)CC(=O)Nc1ccc(F)c(F)c1F | . | - | - | . | . | - | .
COc1ccc(C(=O)Nc2ccc(-c3nnn(CC(=O)NCc4ccco4)n3)cc2)cc1 | - | - | 46 | . | - | - | -
Cc1csc2nc(O)c(C(=O)NCCCc3ccccc3)c(=O)n12 | - | - | - | . | - | - | .
Cc1ccc(CNC(=O)c2ccc(N3CCC4(CC3)CC(c3cccc(Br)c3)=NO4)c(NC(=O)c3c(Cl)cccc3Cl)c2)cc1 | . | - | 24 | . | - | - | -
CN(CC(=O)N1CCN(c2ccccc2)CC1)C1CCCc2ccccc21 (configuration not stated) | - | - | - | - | - | - | .
Cc1ccc(C(=O)OCC(=O)Nc2cc(F)ccc2F)cc1NC(=O)c1ccco1 | - | - | 32 | - | - | - | -
CC(C)(C)NC(=O)CN(Cc1ccc(F)cc1)C(=O)Cn1nnc(-c2ccc(F)cc2)n1 | - | - | - | - | - | - | .
COc1cccc(-c2nnn(CC(=O)Nc3cc(OC)c(NC(=O)c4ccco4)cc3OC)n2)c1 | - | - | 17 | - | - | - | -
CSc1ncnc2ncn(C)c12 | . | . | - | . | . | . | .
CC(NC(=O)C(=O)NCCN1CCN(C(=O)c2ccc([N+](=O)[O-])cc2)CC1)c1ccccc1 (configuration not stated) | - | - | - | - | - | - | .
Cc1ccc(NC(=O)Cn2cnc3c(nnn3Cc3ccc(F)cc3)c2=O)cc1 | - | - | 23 | - | - | - | -
SMILES | PolyA inh | NLRP3 yeast inh | dFosB act-1 | NALP1 yeast inh | EBNA-1 inhibitor | ZTA counter | dFosB act-2
O=C(Nc1ccc(-c2nc3ccccc3[nH]2)cc1)c1cccc(N2C(=O)CCC2=O)c1 | - | - | 36 | - | - | - | -
CN(CC(=O)Nc1c(Cl)cccc1Cl)C(=O)CNC(=O)c1sc2ccccc2c1Cl | . | . | 35 | . | . | . | -
COc1ccc(-c2nnc(SCc3nc4ccccc4c(=O)[nH]3)o2)cc1 | - | - | 19 | - | - | - | -
CC(=O)N(Cc1ccccc1)C1CC(=O)N(Cc2ccccc2)C1=O (configuration not stated) | . | . | - | . | . | . | .
CC(=O)Nc1sc2c(c1C#N)CCC(C)C2 (configuration not stated) | - | - | - | - | - | - | .
CCOC(=O)NN1C(=O)c2ccccc2NC1c1ccccc1 (configuration not stated) | - | - | - | - | - | - | .
Cc1ccc(-c2nnn(CC(=O)N(Cc3ccccc3)C(C(=O)NC3CCCC3)c3ccncc3)n2)o1 (configuration not stated) | - | - | 33 | - | - | - | -
CC(Oc1ccc2c(-c3ccccc3)cc(=O)oc2c1)C(=O)NCCCn1ccnc1 (configuration not stated) | - | - | - | - | - | - | .
COc1ccc(N=Nc2cc(C)ccc2O)cc1 | - | - | - | - | - | - | .
Cc1noc(C)c1C(=O)OCC(=O)NCc1ccccc1 | . | - | - | . | . | . | .
COc1ccc(-c2c(-c3ccccc3OC)oc3ccccc23)cn1 | . | - | - | . | . | - | .
O=C(Nc1nccs1)c1ccc(-c2cccc([N+](=O)[O-])c2)o1 | - | - | 26 | - | - | - | -
O=C(NCC(=O)N(c1ccc2c(c1)OCO2)C(C(=O)NC1CCCC1)c1cccs1)c1ccco1 (configuration not stated) | - | - | 50 | - | - | - | -
O=[N+]([O-])c1cc2c(c(CSc3ncccn3)c1)OCOC2 | - | - | - | - | - | - | .
Cc1cc(NC(=O)c2ccc(-c3ccccc3[N+](=O)[O-])o2)no1 | . | - | - | . | . | . | .
O=C(Nc1ccc(CN2CCOCC2)cc1)c1ccc(-c2cc(Cl)ccc2Cl)o1 | - | - | 26 | - | - | - | -
O=C(Cn1cnc2c(nnn2Cc2ccc(F)cc2)c1=O)Nc1ccc2c(c1)OCCO2 | - | - | 27 | - | - | - | -
COc1ccccc1CNC(=O)COC(=O)c1cc2ccccc2o1 | . | - | 31 | . | . | . | -
CNC(=O)c1ccc(-c2ccc(Cl)c(Cl)c2)s1 | - | - | 21 | - | - | - | -
CS(=O)(=O)N1CCN(c2ccc(NC(=O)C(c3ccccc3)c3ccccc3)cc2)CC1 | - | - | - | - | - | - | .
O=C(NCC1COc2ccccc2O1)c1ccc(Cl)c(S(=O)(=O)N2CCCC2)c1 (configuration not stated) | . | - | - | . | . | - | .
CCOC(=O)c1c(C)[nH]c(C(=O)OCc2ccccc2)c1C | - | - | - | - | - | - | .
CC(=O)Nc1ccc(SCC(=O)c2c(N)n(Cc3ccccc3)c(=O)n(C)c2=O)cc1 | - | - | 17 | - | - | - | -
CCCCc1ccc(NC(=O)C(=O)NCCN2CCN(C(=O)c3ccc([N+](=O)[O-])cc3)CC2)cc1 | - | - | - | - | - | - | .
O=C(Nc1ccc(F)cc1)c1cccc(N2C(=O)c3ccccc3C2=O)c1 | - | - | 35 | - | - | - | -
